Screens: PubChem BioAssay, National Center for Advancing Translational Sciences (NCATS)
MCF10A rereplic: DNA re-replication induction in MCF 10a cells; MCF 10A DNA re-replication, Hoechst nuclear intensity, 48 h; Potency, µM (top dose mostly 46.1 µM), actives largely listed as activators; actives 2.9% (n = 350,000); further: nearly all actives have a fitted effect of over 50% in size
SW480 rereplic: induces DNA re-replication in SW480 colon adenocarcinoma cells; SW480 DNA re-replication, Hoechst DNA content imaging, 48 h; Potency, µM (doses to about 46.1 µM), actives largely listed as activators; actives 1.8% (n = 340,000); AID 624297; further: nearly all actives have a fitted effect of over 55% in size
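250 cells/well; 23 nL cpd via pin tool; 48 hr, 37 C, 5% CO2; Hoechst 40 min; imager read of total nuclear intensity, ex 405/em 500-530 nm.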
KB-3-1 cytotox: kills parental KB-3-1 adenocarcinoma cells; KB-3-1 viability, CellTiter-Glo ATP luminescence, 72 h; Potency, µM (top dose mostly 46.1 µM), usual class: cytotoxic; actives 1.4% (n = 400,000); AID 1347075; further: nearly all actives have a fitted effect of over 60% in size
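Luminescent ATP read-out (CellTiter-Glo) measures survival of drug-naive KB-3-1 cells after 72 h compound exposure at 37 °C. Titration series was screened from lowest to highest concentration, with DMSO vehicle plates as background controls.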
IL-1B inflam inh: blocks inflammasome-driven IL-1 beta release. THP-1 LPS/ATP IL-1B secretion, AlphaLISA, 16 h; stronger effect = lower value. actives 4.7% (n = 360,000). activity change, % at 57.5 µM. AID 743279; in the data active means activity change below about -50%; inconclusive means mostly about -30% to -49%
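THP-1 cells pretreated 1 hr with compounds (up to 57.5 uM final), then stimulated with LPS (250 ng/mL final) plus ATP (1.25 mM final); secreted IL-1B measured by AlphaLISA after 16 hr, decreased signal indicating inhibition.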
KB-V1 MDR tox: kills drug-selected multidrug resistant KB-V1 cells; KB-V1 MDR cells viability, CellTiter-Glo, 72 h; Potency, µM (titrated, usually from 46.1 µM), usual class: cytotoxic; actives 3.4% (n = 400,000); further: nearly all actives have a fitted effect of over 60% in size
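KB-V1 cells (P-gp-expressing MDR subline of KB-3-1) in phenol-red-free DMEM with 10% FBS were exposed to library compounds over a concentration series for 72 h at 37 degrees C. Viability read by CellTiter-Glo luminescence; concentration-effect curves fitted after normalization.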
Numbers stand for hits; – = inactive; ? = inconclusive; · = not tested or not shown; [ ] = another dose, or the depositor's remark. This is a sample that favours compounds with a hit; in the whole collection about 9.9% have one here. Unless noted, the call rests on the fitted dose curve; in most records, active means well fitted curve in the direction sought with a large enough effect; inconclusive means small, poorly fitted or top-dose-only effect, or another doubt; inactive means no such curve, though single readings can be large; an effect the other way counts as inactive or inconclusive.

SMILES	MCF10A rereplic	SW480 rereplic	KB-3-1 cytotox	IL-1B inflam inh	KB-V1 MDR tox
Fc1ccc(NC(=S)NCc2cccs2)cc1	–	?	?	–	18µM
CCN(CC)S(=O)(=O)c1ccc(OCC(=O)NC(=O)Cc2ccccc2)c([N+](=O)[O-])c1	–	–	–	–	–
Cc1ccc(SCCNC(=S)Nc2ccc(C)c(C)c2)cc1	15µM	?	?	–	?
On1onc2c3cc(-c4ccccc4)nc3ccc21	8.2µM	7.3µM	–	–	15µM
COc1ccc(NC(=O)CSc2nc3cc(OC)c(OC)cc3c3nc(-c4ccccc4)nn23)cc1Cl	·	·	–	·	?
O=C(Nc1nccs1)c1cn(-c2ccccc2)nc1-c1ccccc1	–	–	?	-63	?
CC[C@@]1(O)C(=O)OCc2c1cc1n(c2=O)Cc2cc3c(CN(C)C)c(O)ccc3nc2-1	–	?	?	-103	?
COCCn1c(=N)c(C(=O)NCCc2ccccc2)cc2c(=O)n3cccc(C)c3nc21	?	1.84µM	–	–	–
FC(F)Sc1ccc(-n2cc(-c3ccc(Cl)cc3)[n+]3c2CCC3)cc1	–	–	18.4µM	–	–
Cc1[nH]nc(C(=O)NN=Cc2ccccc2Cl)c1N=NN(C)C	16µM	15µM	–	–	–
C#C[C@]1(O)CC[C@H]2[C@@H]3CCC4=CCCC[C@@H]4[C@H]3C(=C)C[C@@]21CC	13µM	–	·	·	·
COc1ccc(OC)c(C=C2CCc3ccccc3C2=O)c1	·	·	?	–	?
COCCCNC(=O)/C(C#N)=C/c1cccc(NC(=O)c2ccccc2Cl)c1	–	1.6µM	–	-103	?
O=C(NCCc1ccccc1)c1ccc2c(c1)CCN2S(=O)(=O)c1ccccc1	·	·	–	·	–
O=C1NC(CCc2ccccc2)C(=O)N1Cc1ccccc1Cl (stereo not given)	–	–	–	–	16.4µM
CC1=CN2C(=N)/C(=C/c3ccc(Sc4ccc(C)cc4)o3)C(=O)N=C2S1	?	?	–	-58	–
Cc1cccc(C(=O)N=c2c(C#N)cc3c(=O)n4cccc(C)c4nc3n2Cc2ccco2)c1	18µM	23µM	?	–	–
Cc1ccc(C(=O)N[C@@H](C)CN2C3=NC[C@H](C(C)C)N3C[C@H]2Cc2ccc(O)cc2)cc1Br	–	–	?	?	–
O=C(O)c1cc(N/N=C/c2ccncc2)ccc1Cl	–	–	–	–	–
COc1ccc(C(c2c(O)cc(C)n(Cc3ccco3)c2=O)N2CCCCC2)cc1OC (stereo not given)	·	·	–	·	–
C=C1C(=O)[C@]23C[C@H]1CCC2[C@@]1(C)C(C[C@@H]3O)[C@](C)(C(=O)O)C[C@H](O)[C@@H]1O (stereo not given in full)	·	·	–	–	–
Cc1ccc(S(=O)(=O)CCC(=O)OCC(=O)N2CCN(c3ccccc3)CC2)cc1	–	–	–	–	–
O=C(CSC1=Nc2ccccc2C2CC=NN12)Nc1ccc(F)c(F)c1F (stereo not given)	20.6µM	–	–	–	–
CC(C(=O)Nc1nc2ccccc2s1)n1cc([N+](=O)[O-])cn1 (stereo not given)	–	–	–	–	–
COc1ccc(OC)c(S(=O)(=O)N2CCN3CCCC3C2)c1 (stereo not given)	–	?	–	–	–
SMILES	MCF10A rereplic	SW480 rereplic	KB-3-1 cytotox	IL-1B inflam inh	KB-V1 MDR tox
CCCNC(=O)C1(C)CCCN(C(=O)c2cccc(C(F)(F)F)c2)C1 (stereo not given)	·	·	–	–	–
O=C(/C=C/c1ccccc1)NC(=S)Nc1ccccc1C(=O)NC1CCCCC1	–	–	–	–	?
O=C(CSc1nc(Nc2ccccc2)nc(N2CCOCC2)n1)N1CCCC1	?	?	–	-53	?
O=C(NNC(=O)c1cccc(S(=O)(=O)N2CCCCC2)c1)c1ccccc1	–	–	–	–	–
CC1(C)Cc2c(sc3ncnc(NNC(=S)NCc4ccccc4)c23)CO1	3.3µM	3.7µM	5.2µM	–	?
CCN1CCN(S(=O)(=O)c2ccc(Cl)c(C(=O)NCc3nc4ccccc4[nH]3)c2)CC1	?	10.3µM	?	–	–
CCOC(=O)CNC(=O)N(CCOC)CC1CCCN(C2Cc3ccccc3C2)C1 (stereo not given)	–	–	–	–	–
CCOC(=O)C1CCN(C(=O)c2cc3c(C)cc(C)cc3[nH]2)CC1	–	–	–	–	?
CCC1(C)Cc2c(sc3[nH]c(=O)[nH]c(=O)c23)CS1 (stereo not given)	–	–	–	–	12µM
O=C(Cc1ccc(F)cc1)N1CCN=C1SCc1ccc([N+](=O)[O-])cc1	–	–	–	-64	?
